Reference: PubChem BioAssay AID1159580 (chemical genetic matrix, 2015)
Screen size: about 5,500 compounds; about 2,000 (36%) were called active. Not shown: some 18% with an inconclusive outcome. Rule as the data show it: active = normalized growth mostly below about 0.91 (no sharp cut-off); inconclusive = no clear call, values can overlap the other calls; inactive = mostly above about 0.92. The list shows a part of the results.

Assay: chemical genetic growth profiling, strain panel (AID 1159580);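 also: tested at 20 µM; growth read once vehicle control cultures reached saturation at 30 °C; 1 = growth at the plate median or of vehicle wells; lower values mean less growth of the strain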
Settings: S. cerevisiae deletion strains, growth OD
[1] = locus YAL021C, strain ccr4, active compounds read low
[2] = locus YAL026C, strain drs2, active compounds read low
[3] = locus YAL030W, strain snc1, active compounds read low
[4] = locus YBL061C, strain skt5, active compounds read low
[5] = locus YBR009C, strain hhf1, active compounds read low
[6] = locus YBR023C, strain chs3, active compounds read low
[7] = locus YBR171W, strain sec66, active compounds read low
[8] = locus YBR231C, strain swc5, active compounds read low
[9] = locus YBR279W, strain paf1, active compounds read low
[10] = locus YCL011C, strain gbp2, active compounds read low
[11] = locus YCL016C, strain dcc1, active compounds read low
[12] = locus YCL069W, strain vba3, active compounds read low
[13] = locus YCR088W, strain abp1, active compounds read low
[14] = locus YDL005C, strain med2, active compounds read low
[15] = locus YDL040C, strain nat1, active compounds read low
[16] = locus YDR001C, strain nth1, active compounds read low
[17] = locus YDR069C, strain doa4, active compounds read low
[18] = locus YDR137W, strain rgp1, active compounds read low
[19] = locus YDR159W, strain sac3, active compounds read low
[20] = locus YDR297W, strain sur2, active compounds read low
[21] = locus YDR334W, strain swr1, active compounds read low
[22] = locus YDR335W, strain msn5, active compounds read low
[23] = locus YDR392W, strain spt3, active compounds read low
[24] = locus YEL003W, strain gim4, active compounds read low
[25] = locus YEL037C, strain rad23, active compounds read low
[26] = locus YEL061C, strain CIN8 (second series), active compounds read low
[27] = locus YER015W, strain faa2, active compounds read low
[28] = locus YER016W, strain bim1, active compounds read low
[29] = locus YER111C, strain swi4, active compounds read low
[30] = locus YER155C, strain BEM2 (second series), active compounds read low
[31] = locus YFR010W, strain ubp6, active compounds read low
[32] = locus YGL167C, strain pmr1, active compounds read low
[33] = locus YGL173C, strain kem1, active compounds read low
[34] = locus YGL227W, strain vid30, active compounds read low
[35] = locus YGL240W, strain doc1, active compounds read low
[36] = locus YGL253W, strain hxk2, active compounds read low
[37] = locus YHR013C, strain ard1, active compounds read low
[38] = locus YHR027C, strain rpn1, active compounds read low
[39] = locus YHR030C, strain SLT2, active compounds read low
[40] = locus YHR079C, strain IRE1, active compounds read low
[41] = locus YHR142W, strain chs7, active compounds read low
[42] = locus YJL092W, strain hpr5, active compounds read low
[43] = locus YJL095W, strain BCK1 (second series), active compounds read low
[44] = locus YJL095W, strain BCK1, active compounds read low
[45] = locus YJL115W, strain asf1, active compounds read low
[46] = locus YJL129C, strain trk1, active compounds read low
[47] = locus YJL154C, strain vps35, active compounds read low
[48] = locus YJL164C, strain tpk1, active compounds read low
[49] = locus YJL166W, strain qcr8, active compounds read low
[50] = locus YJR066W, strain TOR1, active compounds read low
[51] = locus YKL160W, strain elf1, active compounds read low
[52] = locus YKR026C, strain gcn3, active compounds read low
[53] = locus YKR091W, strain srl3, active compounds read low
[54] = locus YLL001W, strain dnm1, active compounds read low
[55] = locus YLL026W, active compounds read low
[56] = locus YLL041C, strain sdh2, active compounds read low
[57] = locus YLR027C, strain aat2, active compounds read low
[58] = locus YLR113W, strain HOG1, active compounds read low
[59] = locus YLR221C, strain rsa3, active compounds read low
[60] = locus YLR258W, strain gsy2, active compounds read low
[61] = locus YLR262C, strain YPT6 (second series), active compounds read low
[62] = locus YLR320W, strain mms22, active compounds read low
[63] = locus YLR342W, strain FKS1, active compounds read low
[64] = locus YLR357W, strain rsc2, active compounds read low
[65] = locus YLR370C, strain arc18, active compounds read low
[66] = locus YLR384C, strain iki3, active compounds read low
[67] = locus YML120C, strain ndi1, active compounds read low
[68] = locus YMR058W, strain fet3, active compounds read low
[69] = locus YMR125W, strain sto1, active compounds read low
[70] = locus YMR129W, active compounds read low
[71] = locus YMR205C, strain PFK2, active compounds read low
[72] = locus YMR231W, strain pep5, active compounds read low
[73] = locus YNL071W, strain lat1, active compounds read low
[74] = locus YNL183C, strain NPR1, active compounds read low
[75] = locus YNL209W, strain ssb2, active compounds read low
[76] = locus YNL248C, strain rpa49, active compounds read low
[77] = locus YNL322C, strain KRE1 (second series), active compounds read low
[78] = locus YNR049C, strain mso1, active compounds read low
[79] = locus YOR001W, strain rrp6, active compounds read low
[80] = locus YOR070C, strain gyp1, active compounds read low
[81] = locus YOR080W, strain dia2, active compounds read low
[82] = locus YOR083W, strain WHI5, active compounds read low
[83] = locus YOR106W, strain vam3, active compounds read low
[84] = locus YOR231W, strain MKK1, active compounds read low
[85] = locus YOR265W, strain rbl2, active compounds read low
[86] = locus YOR270C, strain vph1, active compounds read low
[87] = locus YOR290C, strain snf2, active compounds read low
[88] = locus YPL051W, strain arl3, active compounds read low
[89] = locus YPL078C, strain atp4, active compounds read low
[90] = locus YPL106C, strain sse1, active compounds read low
[91] = locus YPL240C, strain hsp82, active compounds read low
[92] = locus YPL256C, strain CLN2, active compounds read low

Measured: normalized growth

CNS(=O)(=O)Cc1ccc2[nH]cc(CCN(C)C)c2c1
inactive: [1] 0.999 | [2] 1.02 | [3] 1.02 | [4] 1.03 | [5] 1.03 | [6] 1.03 | [7] 1.04 | [8] 1.03 | [9] 1.02 | [10] 1.02 | [11] 1.02 | [12] 1.03 | [13] 1.03 | [14] 1.04 | [15] 1.02 | [16] 1.04 | [17] 1.02 | [18] 1.04 | [19] 1.03 | locus YDR195W, strain ref2 1 | [20] 1.02 | [21] 1.02 | [22] 1.02 | [23] 1.01 | [24] 1.02 | [25] 1.03 | [26] 1.03 | [27] 1.02 | [28] 1.02 | [29] 1.02 | [30] 1 | [31] 1.03 | [32] 1.03 | [33] 1.05 | [34] 1.03 | [35] 1.02 | [36] 1.02 | [37] 1.07 | [38] 1.04 | [39] 1.07 | [40] 1.05 | [41] 1.04 | [42] 1.03 | [43] 1.02 | [44] 1.01 | [45] 1.03 | [46] 1.07 | [47] 1.03 | [48] 1.02 | [49] 1.02 | locus YJL187C, strain SWE1, active compounds read low 1.03 | [50] 0.977 | [51] 1.02 | [52] 1.03 | [53] 1.01 | [54] 1.02 | [55] 1.01 | [56] 1.02 | [57] 1.01 | [58] 0.935 | [59] 1.02 | [60] 1.03 | [61] 1.04 | [62] 1.04 | [63] 1.02 | [64] 1.02 | [65] 1.01 | [66] 1.03 | [67] 1.02 | [68] 1.04 | [69] 1.02 | [70] 1.01 | [71] 1.05 | [72] 1.03 | [73] 1.03 | [74] 0.97 | [75] 1.02 | [76] 1.06 | [77] 1.02 | [78] 1.02 | [79] 1.03 | [80] 1.03 | [81] 1.03 | [82] 1.01 | [83] 1.05 | [84] 1.03 | [85] 1.01 | [86] 1.1 | [87] 1.02 | [88] 1.02 | [89] 1.02 | [90] 1.03 | [91] 1.02 | [92] 1.06

CN(C)CCc1c[nH]c2ccc(C[C@H]3COC(=O)N3)cc12
inactive: [1] 1.02 | [2] 1.01 | [3] 1.01 | [4] 1.01 | [5] 1.01 | [6] 1.01 | [7] 1.02 | [8] 0.993 | [9] 1.01 | [10] 1.01 | [11] 1 | locus YCL061C, strain MRC1, active compounds read low 1.01 | [12] 1.01 | [13] 1.01 | [14] 1.01 | [15] 1.01 | [16] 1.01 | [17] 1.02 | [18] 0.993 | [19] 1.04 | locus YDR195W, strain ref2 0.978 | [20] 1.01 | [21] 1.02 | [22] 1.01 | [23] 1.03 | [24] 1 | [25] 1.01 | [26] 1.01 | [27] 1.01 | [28] 1.01 | [29] 1.02 | [30] 1.06 | [31] 1.02 | [32] 1.01 | [33] 1 | [34] 1.01 | [35] 1.01 | [36] 0.998 | [37] 1 | [38] 1.01 | [39] 1.02 | [40] 0.986 | [41] 0.992 | [42] 1.01 | [43] 1.01 | [44] 1 | [45] 1.01 | [46] 0.988 | [47] 1.01 | [48] 1.02 | [49] 1.01 | [50] 0.966 | [51] 1 | [52] 0.992 | [53] 0.997 | [54] 1.01 | [55] 1.01 | [56] 1.01 | [57] 1.01 | [58] 0.972 | [59] 1.02 | [60] 1.01 | [61] 1.01 | [62] 1.01 | [63] 1.01 | [64] 0.973 | [65] 1.01 | [66] 1 | [67] 1.02 | [68] 1.01 | [69] 1.01 | [70] 1.01 | [71] 0.998 | [72] 1 | [73] 1.01 | [74] 0.978 | [75] 1.01 | [76] 1 | [77] 1.01 | [78] 1.01 | [79] 0.998 | [80] 1.01 | [81] 1 | [82] 1 | [83] 1 | [84] 0.999 | [85] 1.01 | [86] 0.991 | [87] 1.01 | [88] 1.01 | [89] 1 | [90] 1.04 | [91] 1.01 | [92] 1.02
